In the supplement of paper PMC10849652:
Targets with a hit are over-represented here; the source holds about 7,900 in all. About 0.6% of all pairs of compound and target were hits.

Experiments:
Assay in all cases: log2 fold change, soluble protein after heating vs DMSO (PISA); higher = thermal stabilisation; K562 cells, 10 uM, 30 min; active = over 0.2 and 3.5 SD of the protein, either way, in both replicates (recomputed)
[1] = compound: C1=CC=C(C=C1)[C@H](COC2=CC3=C(C=C2)NC(=O)N3)NC(=O)C4=CC=CN(C4=O)CC5=CC(=C(C=C5)F)F
Method in brief: (§1)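 Thermal stability values are relative to control samples and come from duplicates. They are expressed as log2 fold changes. For measurement, K562 cells (2×10^6 cells/mL) received 10 μM compound for 30 min, and aliquots were heated for 3 min over 48°C-58°C, pooled, and extracted at 4°C in PBS with 0.5% NP-40. Soluble protein, the supernatant after 21,000xg for 90 min, was quantified by TMTpro 16plex LC-MS/MS with equalised channel sums.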

[2] = compound: CC1=C(SC2=C1C(=N[C@H](C3=NN=C(N32)C)CC(=O)N)C4=CC=C(C=C4)Cl)C
Method in brief: as §1

[3] = compound: CC1=C2C(=CC=C1)N=C(N(C2=O)C3=CC=CC=C3C)CN4C=NC5=C(N=CN=C54)N
Method in brief: as §1

[4] = compound: Cc1sc2c(c1C)C(c1ccc(Cl)cc1)=N[C@@H](CC(=O)OC(C)(C)C)c1nnc(C)n1-2
Method in brief: as §1

[5] = compound: c1ccc([C@@H]2C[C@H]2NC2CCNCC2)cc1
Method in brief: as §1

Measured: log2 fold change

SYNE2 isoform 2 (UniProt Q8WXH0)
inactive: [1] 0.064 | [2] 0.055 | [3] 0.209 | [4] -0.004 | [5] 0.096

TBRG4 (UniProt Q969Z0)
inactive: [1] -0.106 | [2] 0.022 | [3] 0.077 | [4] -0.049 | [5] -0.017

SPART (UniProt Q8N0X7)
Chain of UniProt Q8N0X7 (Q8N0X7 whole entry, looked up): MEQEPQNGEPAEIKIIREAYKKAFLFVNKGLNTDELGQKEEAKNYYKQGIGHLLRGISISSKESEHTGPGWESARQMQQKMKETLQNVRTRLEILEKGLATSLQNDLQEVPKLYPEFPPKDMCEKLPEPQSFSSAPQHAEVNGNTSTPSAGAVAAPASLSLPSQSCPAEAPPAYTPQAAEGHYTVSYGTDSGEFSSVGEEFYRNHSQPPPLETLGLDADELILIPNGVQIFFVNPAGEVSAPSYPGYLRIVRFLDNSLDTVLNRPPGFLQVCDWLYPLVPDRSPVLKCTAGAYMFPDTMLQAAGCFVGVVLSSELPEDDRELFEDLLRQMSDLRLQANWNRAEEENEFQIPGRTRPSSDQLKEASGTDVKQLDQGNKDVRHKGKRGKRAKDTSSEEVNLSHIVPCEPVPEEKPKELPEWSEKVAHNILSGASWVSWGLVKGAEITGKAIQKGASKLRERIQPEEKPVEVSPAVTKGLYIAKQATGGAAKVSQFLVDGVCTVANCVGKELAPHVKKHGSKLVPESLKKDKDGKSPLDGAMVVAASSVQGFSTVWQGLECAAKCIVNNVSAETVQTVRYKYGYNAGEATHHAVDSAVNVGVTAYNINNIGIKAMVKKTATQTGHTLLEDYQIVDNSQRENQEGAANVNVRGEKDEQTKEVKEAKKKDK
inactive: [1] -0.028 | [2] 0.043 | [3] 0.065 | [4] 0.018 | [5] -0.002

TAOK3 (UniProt Q9H2K8)
inactive: [1] 0 | [2] 0.057 | [3] 0.002 | [4] -0.003 | [5] -0.024

SLC27A1 (UniProt Q6PCB7)
inactive: [1] -0.02 | [2] 0.161 | [3] 0.293 | [4] 0.11 | [5] -0.029

SP1 (UniProt P08047)
inactive: [1] 0.002 | [2] -0.029 | [3] 0.016 | [4] 0.051 | [5] 0.02

SMAP2 (UniProt Q8WU79)
inactive: [1] -0.041 | [2] 0.013 | [3] 0.086 | [4] 0.001 | [5] 0.011

SREBF1 isoform 4 (UniProt P36956)
inactive: [1] 0.026

SNX3 (UniProt O60493)
inactive: [1] -0.057 | [2] 0 | [3] 0.105 | [4] -0.006 | [5] -0.064

TENT5C (UniProt Q5VWP2)
inactive: [1] 0.017 | [2] 0.25 | [3] 0.122 | [4] 0.116 | [5] -0.35

THADA (UniProt Q6YHU6)
inactive: [1] -0.06 | [2] 0.066 | [3] 0.011 | [4] -0.027 | [5] -0.032

SP100 isoform 4 (UniProt P23497)
inactive: [1] -0.006 | [2] -0.015 | [3] -0.047 | [4] 0 | [5] 0.024

ST6GAL1 (UniProt P15907)
inactive: [1] 0.017 | [2] 0.012 | [3] 0.033 | [4] -0.018 | [5] -0.006

SRSF3 (UniProt P84103)
inactive: [1] 0.099 | [2] -0.18 | [3] -0.159 | [4] 0.152 | [5] 0.055

STK38 (UniProt Q15208)
inactive: [1] -0.08 | [2] 0.045 | [3] 0.055 | [4] 0.028 | [5] -0.034

SLC27A2 (UniProt O14975)
inactive: [1] 0.038 | [2] 0.036 | [3] 0.141 | [4] 0.011 | [5] -0.027

SNRPB2 (UniProt P08579)
inactive: [1] 0.083 | [2] 0.002 | [3] -0.044 | [4] 0.07 | [5] 0.02

SNX2 (UniProt O60749)
inactive: [1] -0.015 | [2] 0.069 | [3] 0.066 | [4] -0.026 | [5] -0.079

TFR2 (UniProt Q9UP52)
inactive: [1] 0.01 | [2] 0.018 | [3] 0.004 | [4] 0.007 | [5] 0.026

STK17B (UniProt O94768)
inactive: [1] 0.043

SPR (UniProt P35270)
inactive: [1] 0.026 | [2] 0.04 | [3] 0.031 | [4] -0.058 | [5] -0.105

SYF2 (UniProt O95926)
Chain of UniProt O95926 (O95926 whole entry, looked up): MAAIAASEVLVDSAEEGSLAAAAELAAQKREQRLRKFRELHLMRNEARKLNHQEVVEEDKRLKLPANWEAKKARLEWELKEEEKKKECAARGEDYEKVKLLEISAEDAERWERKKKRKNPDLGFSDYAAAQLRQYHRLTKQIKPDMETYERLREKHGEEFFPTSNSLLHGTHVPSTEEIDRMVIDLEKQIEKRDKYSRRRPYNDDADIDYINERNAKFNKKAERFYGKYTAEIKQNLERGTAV
inactive: [1] 0.032 | [2] 0.029 | [3] -0.077 | [4] 0.145 | [5] 0.065

STRN (UniProt O43815)
inactive: [1] -0.025 | [2] 0.011 | [3] -0.003 | [4] -0.108 | [5] -0.017

TBCD (UniProt Q9BTW9)
inactive: [1] -0.028 | [2] 0.03 | [3] 0.101 | [4] -0.004 | [5] -0.03

TERF2IP (UniProt Q9NYB0)
Chain of UniProt Q9NYB0 (Q9NYB0 whole entry, looked up): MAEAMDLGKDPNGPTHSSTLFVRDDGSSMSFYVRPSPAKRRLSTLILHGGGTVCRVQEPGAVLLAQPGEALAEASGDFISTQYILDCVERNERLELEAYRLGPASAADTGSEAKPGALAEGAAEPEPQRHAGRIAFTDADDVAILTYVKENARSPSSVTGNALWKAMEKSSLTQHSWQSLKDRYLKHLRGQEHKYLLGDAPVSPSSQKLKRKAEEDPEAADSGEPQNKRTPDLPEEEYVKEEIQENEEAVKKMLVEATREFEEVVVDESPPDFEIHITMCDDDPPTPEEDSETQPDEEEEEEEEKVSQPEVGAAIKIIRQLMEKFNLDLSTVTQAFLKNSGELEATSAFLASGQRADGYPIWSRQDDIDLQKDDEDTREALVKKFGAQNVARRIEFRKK
inactive: [1] 0.003 | [2] 0.01 | [3] 0.004 | [4] -0.01 | [5] 0.066

SLC35B1 isoform 2 (UniProt P78383)
inactive: [1] -0.166 | [2] -0.233 | [3] 0.146 | [4] -0.215 | [5] 0.027

SOX5 (UniProt P35711)
inactive: [1] -0.033 | [2] 0.005 | [3] -0.058 | [4] -0.018 | [5] -0.022

STK4 (UniProt Q13043)
Chain of UniProt Q13043 (Q13043 whole entry, looked up): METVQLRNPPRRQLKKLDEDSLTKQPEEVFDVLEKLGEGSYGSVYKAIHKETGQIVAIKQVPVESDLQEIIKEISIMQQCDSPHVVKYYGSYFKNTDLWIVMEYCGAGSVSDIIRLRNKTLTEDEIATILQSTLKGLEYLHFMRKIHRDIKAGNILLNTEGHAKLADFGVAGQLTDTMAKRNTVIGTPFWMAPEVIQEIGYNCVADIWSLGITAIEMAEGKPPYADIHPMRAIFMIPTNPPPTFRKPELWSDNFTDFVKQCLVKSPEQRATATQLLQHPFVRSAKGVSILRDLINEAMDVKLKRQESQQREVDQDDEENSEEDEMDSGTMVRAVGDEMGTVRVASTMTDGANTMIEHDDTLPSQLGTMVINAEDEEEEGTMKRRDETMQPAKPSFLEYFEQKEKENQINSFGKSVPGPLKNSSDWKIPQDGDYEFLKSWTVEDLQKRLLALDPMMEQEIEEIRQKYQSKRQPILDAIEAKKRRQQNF
inactive: [1] -0.008 | [2] 0.088 | [3] 0.057 | [4] 0.005 | [5] -0.001

SLC30A7 (UniProt Q8NEW0)
Chain of UniProt Q8NEW0 (Q8NEW0 whole entry, looked up): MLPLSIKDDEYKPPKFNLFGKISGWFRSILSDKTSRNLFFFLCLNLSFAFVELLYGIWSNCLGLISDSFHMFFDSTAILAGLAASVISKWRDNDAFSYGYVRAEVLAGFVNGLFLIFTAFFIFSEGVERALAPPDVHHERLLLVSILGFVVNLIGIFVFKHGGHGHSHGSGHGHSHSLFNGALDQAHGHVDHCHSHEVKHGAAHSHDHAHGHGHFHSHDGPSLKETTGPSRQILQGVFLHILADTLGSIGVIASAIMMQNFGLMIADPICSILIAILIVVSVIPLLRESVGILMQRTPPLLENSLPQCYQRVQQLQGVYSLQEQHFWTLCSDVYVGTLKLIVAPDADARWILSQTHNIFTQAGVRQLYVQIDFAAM
inactive: [1] -0.033 | [2] 0.052 | [3] -0.049 | [4] 0.039 | [5] -0.011

TIMM10B (UniProt Q9Y5J6)
inactive: [1] -0.018 | [2] 0.18 | [3] 0.058 | [4] 0.066 | [5] -0.026

SPCS2 (UniProt Q15005)
inactive: [1] -0.011 | [2] 0.043 | [3] -0.034 | [4] -0.061 | [5] -0.031

SMARCA5 (UniProt O60264)
inactive: [1] -0.168 | [2] 0.063 | [3] 0.105 | [4] -0.026 | [5] -0.006

TJP1 (UniProt Q07157)
inactive: [1] 0 | [2] 0.028 | [3] 0.069 | [4] 0.014 | [5] 0.023

THRAP3 (UniProt Q9Y2W1)
Chain of UniProt Q9Y2W1 (Q9Y2W1 whole entry, looked up): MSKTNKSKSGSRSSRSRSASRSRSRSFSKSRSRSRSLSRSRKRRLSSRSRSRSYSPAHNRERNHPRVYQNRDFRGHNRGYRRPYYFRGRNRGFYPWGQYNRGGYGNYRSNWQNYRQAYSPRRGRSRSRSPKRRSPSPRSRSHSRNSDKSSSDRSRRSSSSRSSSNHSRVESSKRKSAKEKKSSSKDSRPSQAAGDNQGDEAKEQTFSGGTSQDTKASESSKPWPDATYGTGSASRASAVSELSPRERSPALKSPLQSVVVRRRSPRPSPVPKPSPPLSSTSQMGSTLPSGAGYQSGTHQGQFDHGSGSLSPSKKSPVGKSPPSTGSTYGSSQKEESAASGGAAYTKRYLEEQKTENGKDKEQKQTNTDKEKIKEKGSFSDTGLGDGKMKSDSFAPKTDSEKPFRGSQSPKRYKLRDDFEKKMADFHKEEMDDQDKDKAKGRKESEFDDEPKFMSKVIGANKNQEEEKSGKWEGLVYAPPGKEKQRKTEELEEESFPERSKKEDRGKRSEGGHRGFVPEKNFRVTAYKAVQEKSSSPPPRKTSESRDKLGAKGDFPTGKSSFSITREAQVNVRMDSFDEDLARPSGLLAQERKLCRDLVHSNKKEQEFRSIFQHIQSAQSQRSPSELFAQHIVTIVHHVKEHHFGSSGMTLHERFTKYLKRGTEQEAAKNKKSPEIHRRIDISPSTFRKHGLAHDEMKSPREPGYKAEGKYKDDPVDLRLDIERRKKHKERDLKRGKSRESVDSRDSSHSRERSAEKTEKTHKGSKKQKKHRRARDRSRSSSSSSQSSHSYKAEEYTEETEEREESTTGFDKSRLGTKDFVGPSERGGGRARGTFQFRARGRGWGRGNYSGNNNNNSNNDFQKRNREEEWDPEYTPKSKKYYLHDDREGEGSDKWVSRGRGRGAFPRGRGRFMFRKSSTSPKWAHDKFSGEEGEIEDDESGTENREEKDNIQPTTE
inactive: [1] 0.09 | [2] 0.193 | [3] -0.072 | [4] 0.046 | [5] 0.028

SPG11 (UniProt Q96JI7)
inactive: [1] 0.095 | [2] 0.05 | [3] 0.444 | [4] 0.24 | [5] 0.083

SUMO1 (UniProt P63165)
Chain of UniProt P63165 (P63165 whole entry, looked up): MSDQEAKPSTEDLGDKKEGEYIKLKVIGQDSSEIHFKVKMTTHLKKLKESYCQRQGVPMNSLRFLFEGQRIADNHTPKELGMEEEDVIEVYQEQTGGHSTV
inactive: [1] -0.004 | [2] -0.097 | [3] -0.048 | [4] 0.231 | [5] 0.152

SP3 (UniProt Q02447)
inactive: [1] 0.018 | [2] -0.024 | [3] -0.043 | [4] 0.025 | [5] 0.009

SSR3 isoform 2 (UniProt Q9UNL2)
inactive: [1] 0.016 | [2] -0.087 | [3] -0.107 | [4] -0.078 | [5] -0.168

SPG21 (UniProt Q9NZD8)
inactive: [1] -0.128 | [2] -0.035 | [3] 0.031 | [4] -0.062 | [5] -0.02

TFAM (UniProt Q00059)
Chain of UniProt Q00059 (Q00059 whole entry, looked up): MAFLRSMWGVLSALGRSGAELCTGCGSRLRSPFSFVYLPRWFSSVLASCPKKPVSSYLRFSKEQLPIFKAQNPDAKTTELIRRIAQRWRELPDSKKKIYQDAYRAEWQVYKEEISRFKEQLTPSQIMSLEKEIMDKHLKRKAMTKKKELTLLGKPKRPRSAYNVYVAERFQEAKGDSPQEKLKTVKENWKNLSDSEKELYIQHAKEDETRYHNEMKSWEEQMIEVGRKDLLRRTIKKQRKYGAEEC
inactive: [1] 0.062 | [2] -0.046 | [3] -0.018 | [4] 0.108 | [5] 0.009

SLC25A4 (UniProt P12235)
inactive: [1] -0.001 | [2] -0.034 | [3] 0.062 | [4] -0.049 | [5] 0.05

SYMPK (UniProt Q92797)
inactive: [1] -0.127 | [2] 0.034 | [3] 0.101 | [4] -0.006 | [5] 0.02

SUPT5H (UniProt O00267)
inactive: [1] -0.05 | [2] 0.109 | [3] 0.106 | [4] 0.001 | [5] -0.051

TFRC (UniProt P02786)
Chain of UniProt P02786 (P02786 whole entry, looked up): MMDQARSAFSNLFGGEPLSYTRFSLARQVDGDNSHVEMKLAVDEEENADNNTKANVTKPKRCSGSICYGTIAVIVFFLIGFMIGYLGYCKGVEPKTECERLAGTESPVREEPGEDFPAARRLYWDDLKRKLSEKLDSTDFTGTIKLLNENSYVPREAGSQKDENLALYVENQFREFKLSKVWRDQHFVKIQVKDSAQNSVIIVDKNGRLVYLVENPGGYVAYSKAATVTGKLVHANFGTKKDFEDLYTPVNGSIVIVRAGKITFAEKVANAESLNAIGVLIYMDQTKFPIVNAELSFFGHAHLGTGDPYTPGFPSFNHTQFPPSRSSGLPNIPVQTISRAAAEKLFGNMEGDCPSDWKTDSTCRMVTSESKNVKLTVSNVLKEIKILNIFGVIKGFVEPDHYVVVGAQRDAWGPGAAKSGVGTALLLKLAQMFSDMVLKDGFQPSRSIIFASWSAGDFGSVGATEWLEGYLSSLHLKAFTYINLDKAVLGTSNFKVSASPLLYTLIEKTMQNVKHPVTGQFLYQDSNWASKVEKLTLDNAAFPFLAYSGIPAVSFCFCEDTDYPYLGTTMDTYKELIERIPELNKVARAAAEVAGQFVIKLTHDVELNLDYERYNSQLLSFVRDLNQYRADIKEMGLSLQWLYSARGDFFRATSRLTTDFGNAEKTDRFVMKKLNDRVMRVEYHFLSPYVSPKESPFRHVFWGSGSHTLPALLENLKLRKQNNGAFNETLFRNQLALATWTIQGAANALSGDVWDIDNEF
inactive: [1] 0.058 | [2] 0.032 | [3] 0.008 | [4] 0.011 | [5] 0.021

SNX9 (UniProt Q9Y5X1)
Chain of UniProt Q9Y5X1 (Q9Y5X1 whole entry, looked up): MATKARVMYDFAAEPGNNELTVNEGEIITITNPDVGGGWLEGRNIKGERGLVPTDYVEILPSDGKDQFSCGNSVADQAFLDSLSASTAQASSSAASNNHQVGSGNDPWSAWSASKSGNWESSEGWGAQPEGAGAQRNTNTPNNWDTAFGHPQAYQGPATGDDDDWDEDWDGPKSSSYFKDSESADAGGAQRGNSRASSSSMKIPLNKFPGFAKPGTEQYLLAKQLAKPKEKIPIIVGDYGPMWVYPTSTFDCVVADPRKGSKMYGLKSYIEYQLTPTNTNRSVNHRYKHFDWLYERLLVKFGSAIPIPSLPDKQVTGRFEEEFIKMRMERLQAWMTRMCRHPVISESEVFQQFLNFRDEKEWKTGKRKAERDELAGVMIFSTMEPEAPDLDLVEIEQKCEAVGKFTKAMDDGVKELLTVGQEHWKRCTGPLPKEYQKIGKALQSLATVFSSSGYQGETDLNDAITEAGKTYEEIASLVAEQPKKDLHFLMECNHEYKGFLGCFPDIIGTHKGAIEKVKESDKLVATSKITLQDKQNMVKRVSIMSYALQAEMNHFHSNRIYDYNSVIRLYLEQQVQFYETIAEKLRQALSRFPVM
inactive: [1] -0.051 | [2] 0.019 | [3] 0.048 | [4] 0.002 | [5] 0.017

TCERG1 (UniProt O14776)
inactive: [1] -0.1 | [2] 0.106 | [3] 0.182 | [4] -0.065 | [5] -0.033

TIAL1 isoform 2 (UniProt Q01085)
inactive: [1] -0.023 | [2] 0.049 | [3] 0.015 | [4] 0.043 | [5] -0.024

SNRPD3 (UniProt P62318)
Chain of UniProt P62318 (P62318 whole entry, looked up): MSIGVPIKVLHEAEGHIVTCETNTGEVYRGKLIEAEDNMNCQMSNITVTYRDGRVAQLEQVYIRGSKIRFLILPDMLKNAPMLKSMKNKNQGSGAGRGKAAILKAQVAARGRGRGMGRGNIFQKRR
inactive: [1] 0.035 | [2] -0.029 | [3] 0 | [4] 0.106 | [5] 0.036

SLC38A2 (UniProt Q96QD8)
inactive: [1] -0.006 | [2] 0.044 | [3] 0.024 | [4] -0.028 | [5] 0.035

SSRP1 (UniProt Q08945)
inactive: [1] -0.027 | [2] 0.023 | [3] 0.087 | [4] -0.051 | [5] -0.016

SLC25A36 (UniProt Q96CQ1)
inactive: [1] 0.027 | [2] -0.041 | [3] -0.066 | [4] 0.051 | [5] -0.008

TGFBR1 isoform 2 (UniProt P36897)
inactive: [1] -0.001 | [2] 0.029 | [3] -0.047 | [4] -0.029 | [5] 0.026

SSR4 (UniProt P51571)
inactive: [1] 0.045 | [2] 0.046 | [3] 0.002 | [4] -0.048 | [5] -0.018

TBC1D10B (UniProt Q4KMP7)
inactive: [1] -0.021 | [2] 0.062 | [3] 0.014 | [4] -0.026 | [5] 0.006
